Measurements as given in PubChem BioAssay (NCATS).
Values without a mark were called inactive. Calls come from the whole dose curve; as a rule, active = well fitted curve in the direction sought with a large enough effect; inconclusive = small, poorly fitted or top-dose-only effect, or effect the other way, or another doubt; inactive = no such curve, though single readings can be large or run the other way.

Experiment: qHTS for inhibitors of adenylyl cyclases using a fission yeast platform: a pilot screen against the NCATS LOPAC library (AID 1347410);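 note: plate controls were DMSO vehicle for no effect and DPI positive control for full effect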
Conditions: S. pombe CHP2027, fbp1-GFP fluorescence, 18 h, yeast expressing mammalian AC9 and human GNAS; series mostly up to 57.5 µM; activity, positive = inhibition (GFP gain): at the top concentration
Method in brief: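 Growth medium went into the plates first, then compounds were pinned (final up to 57 µM), then CHP2027 yeast were added. Plates were incubated overnight (18 h) at 30C in the dark, and GFP was measured by laser scanning cytometry.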
In the case of `O=S(=O)(c1cccc2c(Cl)cccc12)N1CCCNCC1`, the “activity, positive = inhibition (GFP gain)” value is reported as -0.438%.
With `NC(=O)c1ccccc1` the “activity, positive = inhibition (GFP gain)” value was -0.438%.
In the case of `Oc1cc(O)c2c(c1)O[C@H](c1ccc(O)c(O)c1)[C@@H](O)C2`, the “activity, positive = inhibition (GFP gain)” value is reported as -0.438%.
With `Cn1c(=O)c2[nH]c(-c3ccc(S(=O)(=O)O)cc3)nc2n(C)c1=O` the “activity, positive = inhibition (GFP gain)” value was 0.0997%.
For `[N-]=[N+]=Nc1ccc(C(=O)CSC[C@H](NC(=O)CC[C@H](N)C(=O)O)C(=O)NCC(=O)O)cc1`, the “activity, positive = inhibition (GFP gain)” value was -0.438%.
With `N#Cc1cc([N+](=O)[O-])c2sc(C(N)=O)[n+]([O-])c2c1` the “activity, positive = inhibition (GFP gain)” value was -0.438%.
With `CCN(CC)CCCCCCCCOC(=O)c1cc(OC)c(OC)c(OC)c1` the “activity, positive = inhibition (GFP gain)” value was -0.438%.
In the case of `CN(C)CCC(c1ccc(Br)cc1)c1ccccn1` (stereo not drawn), the “activity, positive = inhibition (GFP gain)” value is reported as 0.0812%.
In the case of `COc1ccc2c(c1)c(CC(=O)O)c(C)n2Cc1ccc(Cl)cc1`, the “activity, positive = inhibition (GFP gain)” value is reported as 6.05%.
For `O=C(N[C@@H](Cc1ccccc1)C(=O)CCl)OCc1ccccc1`, the “activity, positive = inhibition (GFP gain)” value was -0.438%.
With `Nc1ncnc2c1c(-c1ccc(Oc3ccccc3)cc1)cn2C1CCCC1` the “activity, positive = inhibition (GFP gain)” value was -0.438%.
In the case of `O=c1[nH]c2ccccc2c2ccccc12`, the “activity, positive = inhibition (GFP gain)” value is reported as 0.703%.
For `CN(CC[C@@H](Oc1ccc(C(F)(F)F)cc1)c1ccccc1)CC(=O)O`, the “activity, positive = inhibition (GFP gain)” value was 0.188%.
For `COc1cc([C@@H]2c3cc4c(cc3[C@H](O)C3COC(=O)[C@@H]32)OCO4)cc(OC)c1OC` (stereo partly drawn), the “activity, positive = inhibition (GFP gain)” value was 0.0719%.
With `Cc1nc(N=Nc2ccc(C(=O)O)cc2)c(COP(=O)(O)O)c(C=O)c1O` the “activity, positive = inhibition (GFP gain)” value was 0.114%.
With `COc1cc(/C=C(\C#N)C(=O)Nc2nnc(C(F)(F)F)s2)ccc1OCc1ccc(C(F)(F)F)cc1C(F)(F)F` the “activity, positive = inhibition (GFP gain)” value was -0.438%.
In the case of `CN1Cc2sccc2C(c2ccc(O)c(O)c2)C1` (stereo not drawn), the “activity, positive = inhibition (GFP gain)” value is reported as -0.438%.
For `Clc1nccc2c1ccc1ccccc12`, the “activity, positive = inhibition (GFP gain)” value was -0.438%.
With `O=[N+]([O-])c1cccc2cn[nH]c12` the “activity, positive = inhibition (GFP gain)” value was 1.51%.
For `CCCCCCCCCC(=O)NC(CN1CCOCC1)[C@H](O)c1ccccc1` (stereo partly drawn), the “activity, positive = inhibition (GFP gain)” value was -0.438%.
In the case of `O=C1Nc2ccc(I)cc2/C1=C/c1cc(Br)c(O)c(Br)c1`, the “activity, positive = inhibition (GFP gain)” value is reported as -0.438%.
In the case of `CNCCNS(=O)(=O)c1cccc2cnccc12`, the “activity, positive = inhibition (GFP gain)” value is reported as -0.438%.
With `N#CC(=C(\N)Sc1ccccc1N)/C(C#N)=C(/N)Sc1ccccc1N` the “activity, positive = inhibition (GFP gain)” value was -0.438%.
In the case of `Oc1cc2c(cc1O)C(c1ccccc1)CNCC2` (stereo not drawn), the “activity, positive = inhibition (GFP gain)” value is reported as -0.438%.
With `CCCCOC(=O)NS(=O)(=O)c1sc(CC(C)C)cc1-c1ccc(Cn2c(CC)nc3c(C)cc(C)nc32)cc1` the “activity, positive = inhibition (GFP gain)” value was 0.128%.
In the case of `NCCCCN=C(N)N`, the “activity, positive = inhibition (GFP gain)” value is reported as -0.438%.
In the case of `OC[C@H]1O[C@@H](n2cnc3cncnc32)[C@H](O)[C@@H]1O`, the “activity, positive = inhibition (GFP gain)” value is reported as 1.63%.
For `CCCCCCCCCCC(C)(C)C(=O)Nc1c(OC)cc(OC)cc1OC`, the “activity, positive = inhibition (GFP gain)” value was -0.146%.
For `CC(C)(C)c1ccc(/C=C/C(=O)Nc2ccc3c(c2)OCCO3)cc1`, the “activity, positive = inhibition (GFP gain)” value was 0.146%.
With `O=c1[nH]c(=S)[nH]c(-c2ccccc2)c1Cc1c(O)ccc2ccccc12` the “activity, positive = inhibition (GFP gain)” value was -0.438%.
For `Cn1c(=O)[nH]c2ncn(C)c2c1=O`, the “activity, positive = inhibition (GFP gain)” value was -0.438%.
For `O=C(O)C1=CC(=C(c2ccc(O)c(C(=O)O)c2)c2ccc(O)c(C(=O)O)c2)C=CC1=O`, the “activity, positive = inhibition (GFP gain)” value was -0.438%.
In the case of `CCC1(O)CC2CN(CCc3c([nH]c4ccccc34)[C@@](C(=O)OC)(c3cc4c(cc3OC)N(C=O)C3[C@]45CCN4CC=C[C@@](CC)([C@@H](OC(C)=O)[C@]3(O)C(=O)OC)[C@H]45)C2)C1` (stereo partly drawn), the “activity, positive = inhibition (GFP gain)” value is reported as -0.438%.
With `N[C@H]1CONC1=O` the “activity, positive = inhibition (GFP gain)” value was 0.545%.
For `C=CCNc1ncnc2ccc(Br)cc12`, the “activity, positive = inhibition (GFP gain)” value was 0.824%.
With `C=CCN1CCc2c(cc(O)c(O)c2Br)[C@@H](c2ccccc2)C1` the “activity, positive = inhibition (GFP gain)” value was -0.438%.
In the case of `O=C(O)C1CCNCC1`, the “activity, positive = inhibition (GFP gain)” value is reported as -0.438%.
For `NCCNS(=O)(=O)c1cccc2c(Cl)cccc12`, the “activity, positive = inhibition (GFP gain)” value was -0.438%.
